Screening results from PubChem.
Most compounds without a hit are left out; they make up all but 3.5% or so of the library.
FBW7 act – human FBW7 E3 ligase activation, primary screen; hit rate 0.13% among 650,000; AID 1259310; AlphaScreen FBW7–phospho-cyclin E peptide binding, activator screen; normalized activity (activation), % at 26.1 µM; in the data active = normalized activity above about 1.9%;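 note: purified mutant Fbw7 with reduced substrate affinity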
GPR151 ag – human GPR151 activation; PathHunter beta-arrestin GPR151 cells, luminescence; activation, % at 11.2 µM; hit rate 1% among 650,000; AID 1508602; in the data active = activation above about 4.9%;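 note: 0% = median of compound wells and 100% = cells with positive control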
Target sequence (Q8TDV0 whole entry, looked up): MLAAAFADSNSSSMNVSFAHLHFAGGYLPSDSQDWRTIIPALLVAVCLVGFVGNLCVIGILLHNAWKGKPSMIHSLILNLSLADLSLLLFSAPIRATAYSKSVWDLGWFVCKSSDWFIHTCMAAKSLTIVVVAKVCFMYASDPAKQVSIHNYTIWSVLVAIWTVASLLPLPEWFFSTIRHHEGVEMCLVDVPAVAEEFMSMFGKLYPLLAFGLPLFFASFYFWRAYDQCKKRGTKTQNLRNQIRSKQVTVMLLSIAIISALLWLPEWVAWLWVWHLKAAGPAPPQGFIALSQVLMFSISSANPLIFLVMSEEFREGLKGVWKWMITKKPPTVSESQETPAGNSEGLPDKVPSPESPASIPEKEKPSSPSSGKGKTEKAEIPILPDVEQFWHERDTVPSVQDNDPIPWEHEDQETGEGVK
MITF inh – human MITF inhibition, primary screen | O75030 | AlphaScreen MITF homodimerization, bead proximity signal | hit rate 0.91% among 650,000 | inhibition, % at 2.6 µM; in the data active = inhibition above about 50%;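 note: 0% = vehicle wells with protein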
TEAD-YAP inh – TEAD-YAP interaction inhibition; HEK-TIYL cells, TEAD-Gal4/YAP UAS-luciferase luminescence; inhibition, % at 9.12 µM; hit rate 1.4% among 640,000; AID 1259422; in the data active = inhibition above about 32%;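 note: 0% = median of test compound wells and 100% = reference inhibitor wells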
MITF inh conf – confirmation of human MITF inhibitors. shares compounds with MITF inh. AlphaScreen MITF homodimerization, biotin/His-MITF beads. inhibition, % at 2.6 µM. hit rate 16% among 4,700. AID 1259372;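 active = inhibition above a cutoff derived from the DMSO control wells, cut at about 28% in these data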;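 note: 0% = MITF dimer wells with DMSO only; inhibitors lower the bead chemiluminescence by keeping MITF from dimerizing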
AS interf DR – counter-screen: compounds optically interfering with AlphaScreen | AlphaScreen optical interference counterscreen, cell-free | shares compounds with MITF inh | hit rate 6% among 480 | IC50, µM; call rule not given here
AS interf ctr – counter-screen: compounds optically interfering with AlphaScreen; LysRS AlphaScreen counterscreen, signal interference, triplicate; inhibition, % at 2.6 µM; AID 1259376; shares compounds with MITF inh; hit rate 7.6% among 4,700;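 active = inhibition above a cutoff derived from the DMSO control wells, cut at about 30% in these data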
* marks the source's active call; other numbers are inactive results; / = no result given.

SMILES	FBW7 act	GPR151 ag	MITF inh	TEAD-YAP inh	MITF inh conf	AS interf ctr	others
O=C(CSc1nnc2ncccn12)N1CCN(C(=O)c2ccco2)CC1	0.2	1.8	5.3	-13.1	/	/
CCOc1ccc(NC(=O)C2CC(=O)N(CC)C(=Nc3ccc(C)c(C)c3)S2)cc1 (stereo not drawn)	0.0	0.4	-3.1	11.5	/	/
Cc1cccc(Nc2nc(-c3ccc(O)cc3)cs2)c1	-0.2	-1.3	67.2*	-46.0	8.1	20.8
COc1ccc(CN(C)CCc2ccccn2)cc1	0.6	0.5	83.3*	-10.3	-5.4	0.2
CC(C)C(NC1CCCCC1C)C(=O)NC(N)=O (stereo not drawn)	0.5	1.7	-12.5	0.6	/	/
CC(=O)CCc1ccc(OCC(O)CNC2CCCc3ccccc32)cc1 (stereo not drawn)	-0.1	0.7	70.2*	1.2	-2.5	9.6
COc1ccc(CCNC(=O)c2ccnc(-c3cccs3)c2)cc1	0.1	0.1	3.2	1.2	/	/
CN(C)CCCN(CCCN(C)C)Cc1ccc(F)c(Br)c1	-0.1	1.2	52.9*	3.8	-13.2	-3.9
COc1ccc(-c2cc(C3CC3)nc(SCC(N)=O)c2C#N)cc1	-0.2	-0.8	51.5*	13.9	-3.6	-5.1
CCOC(=O)CN1C(=O)S/C(=C/c2ccccc2F)C1=O	-0.2	-1.3	-10.6	-7.0	/	/
Cc1[nH]n(-c2ccccc2)c(=O)c1/C=N/NC(=O)c1ccccn1	0.2	-2.4	-6.7	-43.7	/	/
O=C(N/N=C/c1cc(O)ccc1Br)c1ccncc1	0.6	-0.5	114.4*	76.9*	119.7*	100.3*
O=C1NC(=S)N/C1=C\c1ccc(OCc2ccccc2)cc1	-0.1	0.7	-5.7	-11.2	/	/
CN(C)c1ccc(/C=C/c2ccc([N+](=O)[O-])cc2)cc1	0.3	0.4	10.8	-6.1	/	/
NNS(=O)(=O)c1ccc(N2CCCC2=O)cc1	-0.2	-0.3	-9.0	7.8	/	/
Cc1ccc(-c2nc3ccccc3c(=O)n2CC(=O)Nc2ccc(C)c(Cl)c2)cc1	-0.1	-0.8	-8.6	-31.9	/	/
CN(C)C(=O)CN1C(=O)C2C3C=CC(C3)C2C1=O (stereo not drawn)	-0.1	0.0	-1.0	5.7	/	/
O=[N+]([O-])c1ccccc1CN1CCN(C2CCCCC2)CC1	0.1	0.9	63.6*	-5.1	0.0	-0.4
CCn1c(=O)c2c(nc3n(CC)c(C)cn23)n(C)c1=O	0.0	0.7	-2.8	6.9	/	/
CC1=C(C(=O)OCC2CCCO2)C(c2ccc(C)s2)C2=C(CC(c3cccs3)CC2=O)N1 (stereo not drawn)	0.4	-1.4	-0.6	8.4	/	/
O=C1CCC(CCNCCOc2ccc(F)cc2)N1Cc1cccc(Cl)c1 (stereo not drawn)	-0.1	-0.5	70.9*	-2.8	0.6	3.0
CCOc1ccccc1CNn1c(-c2ccc(F)cc2)nc2ccccc2c1=O	0.2	-0.9	13.9	3.3	/	/
COc1cccc(CN2CCN(C(=O)c3ccncc3)CC2)c1OC	0.7	-1.2	83.0*	6.8	11.3	18.9
CC(C)C(Br)C1=NS(=O)(=O)c2ccccc2N1 (stereo not drawn)	0.0	-0.4	-10.4	-4.4	/	/
O=C(CN1CCN(c2ccccc2F)CC1)Nc1cc(C(F)(F)F)ccc1Cl	0.0	0.2	3.6	-1.3	/	/
SMILES	FBW7 act	GPR151 ag	MITF inh	TEAD-YAP inh	MITF inh conf	AS interf ctr	others
COc1ccc(NC(=O)c2sc3ncnc(N4CCN(c5ccccn5)CC4)c3c2C)cc1OC	-0.1	0.8	2.1	14.2	/	/
CN1C(=O)[C@H]2CN(C(=O)NC3CCCCC3)CCN2C(=O)[C@@H]1Cc1ccccc1	-0.3	1.1	74.3*	1.3	68.7*	-10.7	AS interf DR=>6.48
CC1CCCC(N2CCN(Cc3ccccc3F)CC2)C1 (stereo not drawn)	-0.2	-1.4	62.9*	-3.8	-7.1	-2.7
CN1CCCN(c2cc(-c3ccc(OC4CCCCO4)cc3)ncn2)CC1 (stereo not drawn)	-0.3	-0.5	20.9	3.9	/	/
COc1cccc(CN2CCN(Cc3cccc(Cl)c3)CC2)c1OC	0.2	0.8	73.1*	8.2	3.6	14.6
Cc1cc(Br)ccc1OCCOCCN1CCN(C)CC1	0.0	1.0	56.8*	-7.1	-1.1	1.8
COc1cc(C(=O)N2CCN(Cc3cccc(Cl)c3)CC2)cc(OC)c1OC	-0.1	-1.2	49.6	9.0	/	/
COc1ccc(S(=O)(=O)CCC(=O)N2CCN(c3cccc(C)c3C)CC2)cc1	0.0	0.8	63.1*	-0.1	15.9	9.0
CCOc1ccccc1OCCCNCCO	0.0	-0.3	57.9*	11.5	12.7	13.7
O=C(NCCOc1cccc2cccnc12)c1c(F)cccc1Cl	-0.2	1.9	3.0	-2.7	/	/
O=C(NN1CCOCC1)c1cccc2c1C(=O)N(Cc1cccnc1)C2	0.0	0.0	-4.1	-0.9	/	/
CCOc1cc(CN2CCN(Cc3ccc4c(c3)OCO4)CC2)ccc1O	-0.1	-0.5	74.6*	-8.4	14.3	13.3
CCCn1c(SC(C(=O)NC(N)=O)C(C)C)nc2ccccc2c1=O (stereo not drawn)	0.1	-0.7	55.5*	2.6	19.3	10.3
O=C(O)c1cccc(Nc2nccc(Nc3ccccc3C(=O)O)n2)c1	0.1	-0.1	2.1	-3.7	/	/
O=C(NCCN=C1NS(=O)(=O)c2ccccc21)c1cccc([N+](=O)[O-])c1	0.0	2.2	4.4	1.4	/	/
CCOC(=O)c1c(-c2ccc(C)o2)csc1NC(=O)CN1CCCCC1C (stereo not drawn)	-0.4	0.4	56.5*	4.6	1.5	39.3*
Cc1cc(N=Cc2ccc([N+](=O)[O-])o2)ccc1S(=O)(=O)O	-0.3	0.4	57.8*	2.2	47.5*	-12.3	AS interf DR=>6.48
O=C1CCCC2=C1C(c1ccc([N+](=O)[O-])o1)C1=C(CCCC1=O)O2	-0.4	0.4	66.9*	-7.3	62.2*	7.8	AS interf DR=>7.09
COc1ccc(CN2CCN(Cc3cccc(Br)c3)CC2)cc1OC	0.0	0.1	40.0	-5.4	/	/
O=C(/C=C/c1cccc([N+](=O)[O-])c1)NC(=S)Nc1ccccc1C(=O)O	-0.3	3.4	86.0*	1.4	-11.0	1.1
Cc1ccc(NC(=O)/C=C/c2ccc3c(c2)OCO3)c(C)c1	0.1	-0.6	11.4	-10.3	/	/
Cc1oc2cc(OCC(=O)O)ccc2c(=O)c1-c1ccc(Br)cc1	-0.1	0.7	-3.3	-1.7	/	/
O=C(NC1CC1)c1ccc(-c2cnn3c(N4CCC[C@H]4CO)ccnc23)cc1	-0.3	2.1	0.9	-64.0	/	/
C=CCNc1nc(-c2ccc(O)cc2)cs1	-0.3	-0.9	69.7*	-23.3	4.7	22.3
Cc1ccc(C2CC(C(F)(F)F)n3nc(C(=O)Nc4cc(Cl)ccc4Cl)c(Cl)c3N2)cc1 (stereo not drawn)	0.0	1.7	2.2	6.4	/	/
O=C(CN1C(=O)NC2(CCCCCC2)C1=O)NC(=O)NCc1ccco1	0.2	-1.3	70.3*	-4.4	70.6*	12.4	AS interf DR=>7.16
O=S(=O)(NCC(c1ccc(F)cc1)N1CCOCC1)c1ccc2c(c1)OCCO2 (stereo not drawn)	0.0	-1.0	55.3*	5.4	5.7	4.2
